Screening results deposited in PubChem BioAssay by National Center for Advancing Translational Sciences (NCATS).
GALK inh: qHTS Assay for Inhibitors of Human Galactokinase (GALK). P51570. Purified GALK, Kinase-Glo residual ATP luminescence. Potency, µM (doses to about 57.5 µM), hits mostly inhibitors. hit rate 0.007% among 270,000. AID 1868, 2009
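Human GALK (5 nM) with 35 uM ATP and 100 uM galactose in 20 mM HEPES pH 8.0, 5 mM MgCl2, 60 mM NaCl, 1 mM DTT, 0.01% BSA. After 1 h at room temperature, leftover ATP was read by Kinase-Glo Plus luminescence.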
GAA inhib: qHTS Assay for Inhibitors of Human alpha-Glucosidase as a Potential Chaperone Treatment of Pompe Disease | Lysosomal alpha-glucosidase (Homo sapiens), P10253 | purified human GAA, 4-MU-alpha-glucoside fluorescence | Potency, µM (doses to about 76.9 µM), actives largely listed as inhibitors | hit rate 0.005% among 200,000 | AID 1466, 2008
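Fluorogenic assay: 4 nM human alpha-glucosidase with 400 uM 4-methylumbelliferyl-alpha-D-pyranoside in 50 mM citrate/phosphate, 0.005% Tween-20, pH 5.0, 20 min at room temperature. Compounds tested up to 77 uM; AC50 from Hill fits.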
aGlu spleen mod: qHTS Assay for Inhibitors and Activators of Human alpha-Glucosidase From Spleen Homogenate | Lysosomal alpha-glucosidase (Homo sapiens), P10253 | human spleen homogenate, 4-MU-alpha-glucoside fluorescence | Potency, µM (highest dose often 79.9 µM), most hits filed as inhibitors | hit rate 0.006% among 240,000
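Human spleen homogenate (1 ug) with 4-methylumbelliferyl-alpha-D-glucopyranoside (1 mM final) in 50 mM citrate/phosphate pH 5.0, 0.01% Tween-20; 40 min at 37 C. Stopped at pH 10; 4-MU fluorescence Ex 365/Em 440 nm; AC50 by Hill fit.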
GAA glycogen: qHTS Assay for Inhibitors and Activators of Human alpha-Glucosidase Cleavage of Glycogen. Lysosomal alpha-glucosidase (Homo sapiens), P10253. Potency, µM (top dose mostly 76.4 µM), actives largely listed as inhibitors. recombinant GAA, glycogen substrate, Amplex Red glucose oxidase fluorescence. hit rate 0.38% among 300,000;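 further: the screen sought inhibitors and activators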
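Recombinant enzyme (4 nM final) with compounds titrated up to 77 uM and bovine liver glycogen (30 ug) in citrate pH 5.0, 0.01% Tween-20, 37 C 40 min. Released glucose detected by Amplex Red/glucose oxidase (Ex 573/Em 610); AC50 from Hill fits.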
PKM2 activator: qHTS Assay for Activators of Human Muscle isoform 2 Pyruvate Kinase | Pyruvate kinase PKM (Homo sapiens), P14618 | purified PKM2, Kinase-Glo ATP luminescence, activation; response scale: 0% is enzyme alone, no compound | Potency, µM (top dose mostly 57.5 µM), hits mostly activators | hit rate 0.34% among 260,000; further: nearly all actives have a fitted effect of over 55% in size
Target sequence (P14618 whole entry, looked up, canonical isoform): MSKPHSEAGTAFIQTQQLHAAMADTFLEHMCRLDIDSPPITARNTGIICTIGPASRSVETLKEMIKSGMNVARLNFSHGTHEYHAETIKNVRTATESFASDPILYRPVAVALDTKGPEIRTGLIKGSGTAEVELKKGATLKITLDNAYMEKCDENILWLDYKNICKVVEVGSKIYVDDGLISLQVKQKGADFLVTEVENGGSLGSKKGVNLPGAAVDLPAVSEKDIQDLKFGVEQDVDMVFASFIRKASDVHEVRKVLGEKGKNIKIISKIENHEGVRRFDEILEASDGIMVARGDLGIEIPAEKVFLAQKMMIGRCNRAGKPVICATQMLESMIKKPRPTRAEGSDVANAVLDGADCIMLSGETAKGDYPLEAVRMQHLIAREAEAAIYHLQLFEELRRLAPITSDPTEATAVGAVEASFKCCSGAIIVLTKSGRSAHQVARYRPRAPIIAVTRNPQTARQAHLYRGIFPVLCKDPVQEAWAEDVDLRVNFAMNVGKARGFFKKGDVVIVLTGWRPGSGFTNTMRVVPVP
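hPK-M2, >95% pure; 0.1 mM ADP / 0.5 mM PEP final; imidazole pH7.2 buffer w/ 7 mM MgCl2, 50 mM KCl; 1 h RT; Kinase-Glo lum. Intermediate enzyme activity for dual inhibitor/activator qHTS.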
Hits are given with their value; n = inactive; u = inconclusive; x = no result given. Only some compounds are listed: those with a hit (about 0.63% of all), similar ones and a draw of the others. The call rests on the fitted dose curve; in most records, active means well fitted curve in the direction sought with a large enough effect; inconclusive means small, poorly fitted or top-dose-only effect, or another doubt; inactive means no such curve, though single readings can be large; an effect the other way counts as inactive or inconclusive.

SMILES | GALK inh | GAA inhib | aGlu spleen mod | GAA glycogen | PKM2 activator
CCc1ccc(NC(=O)CSc2nc3n[nH]c(C)c3c(=N)n2-c2cccc(OC)c2)cc1 | n | n | n | n | n
CC(=C/c1ccccc1)/C=N/n1c(-c2ccco2)n[nH]c1=S | n | n | n | 25µM | n
CCn1c(C)c(/C=N/Nc2nc3ccccc3s2)c2ccccc21 | n | n | n | 25µM | n
COc1cc2c(cc1OC)/C(=C/C(=O)N1CCOCC1)NC(C)(C)C2 | n | n | n | n | 25.1µM
COc1ccccc1NC(=O)N(Cc1ccco1)Cc1cc2ccc(C)c(C)c2[nH]c1=O | n | u | n | n | 16µM
CCN1CCN(CC(=O)N2CCCC(C(=O)c3ccc(Oc4ccccc4)cc3)C2)CC1 (centres undefined) | n | n | n | 7.9µM | n
Cc1cc(C(C#N)c2ccccc2)n2ncnc2n1 (centres undefined) | n | u | n | 25µM | n
COc1ccccc1CNc1ccc(CNc2ncn[nH]2)cc1 | n | n | n | n | n
Cn1c(=O)c2sccc2n2c(CCCC(=O)Nc3ccc(Oc4ccccc4)cc3)nnc12 | x | x | x | n | x
CCOC(=O)c1[nH]c2cc(OC)c(OC)cc2c1N | n | n | n | 28µM | n
CCOc1ccc(CNc2ncc(-c3ccccc3)n2C)cc1 | n | x | x | n | n
Nc1c(S(=O)(=O)c2ccccc2)c2nc3ccccc3nc2n1C1CC1 | n | u | n | n | n
C=CCn1c(SCC(=O)c2ccc(O)c(O)c2)nnc1-c1ccccc1OC | n | n | n | 17.6µM | n
CCS(=O)(=O)N1CCc2cc(C(=O)Nc3ccc(OC)c(Cl)c3)ccc21 | x | x | x | n | x
CSc1ccc(S(=O)(=O)N2CCN(Cc3ccc4c(c3)OCO4)CC2)cc1 | n | n | n | n | 7.94µM
CCOC(=O)c1nnc2c(-c3ccc(Cl)cc3)c(C)nn2c1N | x | x | x | n | x
CCN1C(=O)c2cccc3c(S(=O)(=O)Nc4ncccc4C)ccc1c23 | n | n | n | n | 11µM
COc1cc(C2c3c(-c4ccccc4O)n[nH]c3C(=O)N2Cc2ccco2)ccc1OCC(C)C (centres undefined) | x | x | x | n | x
Cc1cc(C(C#N)c2cccc(Cl)c2)n2ncnc2n1 (centres undefined) | n | n | n | u | n
COc1cccc(NS(=O)(=O)c2cc3c(cc2C)NC(=O)CO3)c1 | x | x | x | n | 1.78µM
COc1ccc(CCNC(=O)c2nc(SCc3ccccc3F)ncc2Cl)cc1OC | x | x | x | n | x
Cc1ccc(CN2C(=O)C(=O)c3cc(Br)cc(C)c32)cc1 | x | x | x | n | x
CC(=O)CCc1oc2c([N+](=O)[O-])cccc2c1-c1ccc(C)o1 | n | n | n | n | 10µM
O=C(Nc1ccc2nn(-c3ccc(F)cc3)nc2c1)c1cccc2c(Cl)cccc12 | x | x | x | n | x
Cc1cccc(N/C=C/C(=C(C#N)C#N)N(C)C)c1 | n | n | n | n | n
SMILES | GALK inh | GAA inhib | aGlu spleen mod | GAA glycogen | PKM2 activator
CSc1ccc(CCNC(=O)CCc2c(C)nc3c(-c4ccccc4)c(C)nn3c2C)cc1 | x | x | x | n | x
COC(=O)C1CSc2[nH]c(=O)sc2C1c1ccc(OC)c(OC)c1 (centres undefined) | n | n | n | 18µM | n
O=C(NC(=S)N1CCN(c2ccc(O)cc2)CC1)c1cccs1 | n | x | n | 10µM | n
O=C(Cc1ccc2c(c1)OCCO2)N1CCN(S(=O)(=O)c2ccccc2C(F)(F)F)CC1 | n | u | n | n | u
O=C1CC(Nc2ccc(N3CCOCC3)cc2)C(=O)N1Cc1ccccc1 (centres undefined) | n | n | n | 13µM | n
O=C(NCc1ccco1)/C(=C\c1cccs1)NC(=O)c1ccco1 | n | n | n | n | 28.2µM
COc1ccccc1-c1nnc2n1N=C(c1ccc(O)c(O)c1)CS2 | n | n | n | 11µM | n
NCCNCCN | x | x | n | x | x
CCc1ccccc1NS(=O)(=O)c1cc2c(cc1C)n(C)c(=O)c(=O)n2C | x | x | x | n | 4µM
CCN(C(=O)CN1CCN(c2ccc(O)cc2)CC1)c1c(N)n(Cc2ccccc2)c(=O)[nH]c1=O | n | n | n | 18µM | n
CCOc1ccc(CCNC(=O)c2cn(CC)c3ccc(S(=O)(=O)N4CCc5ccccc5C4)cc3c2=O)cc1OCC | x | x | x | n | x
COCCn1c(CCC(=O)Nc2ccc(OC)c(OC)c2)nc2cccnc21 | x | x | x | n | x
CC(=O)Nc1ccc(S(=O)(=O)Nc2nc3ccccc3nc2Nc2ccc(O)cc2)cc1 | n | x | n | 18µM | n
